Screening results deposited in PubChem BioAssay by National Center for Advancing Translational Sciences (NCATS).
Sampled rows, rich in hits. Any-hit rate of the full collection: about 10%.
SARS PLP yeast = qHTS of Yeast-based Assay for SARS-CoV PLP; S. cerevisiae expressing SARS-CoV PLpro, growth rescue; Potency, µM (doses to about 32.9 µM), without a hit: top-dose activity, positive = growth rescue, usual class: activators; actives 0.19% (n = 330,000); AID 485353, 2010; also: 0% is about no effect; nearly all actives have a fitted effect of over 55% in size
Pf growth 48h = Primary qHTS for delayed death inhibitors of the malarial parasite plastid, 48 hour incubation; P. falciparum luciferase growth in erythrocytes, 48 h; Potency, µM (highest dose often 28.7 µM), inactives show at the top dose activity change, negative = inhibition, usual class: inhibitors; actives 5.9% (n = 310,000); AID 504832, 2011; active = well fitted inhibition curve with a large enough effect; inconclusive = small, poorly fitted or top-dose-only effect, or another doubt; inactive = no such curve, though single readings can be large or run the other way; also: % is scaled to controls: 0 for no effect and ±100 for the full control effect
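Growth was read as firefly luciferase luminescence after a 48 h, 37 C, 5% CO2 exposure of compounds to reporter-bearing P. falciparum cultures (0.1% parasitemia, 2% hematocrit final) in Albumax-supplemented RPMI 1640.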
NS1 inh = qHTS Assay for Inhibitors of Influenza NS1 Protein Function; actives 0.4% (n = 270,000); Potency, µM (titrated, usually from 46.1 µM), for inactives: at the top dose activity, positive = more growth; AID 2326, 2010; also: actives are rising curves; nearly all actives have a fitted effect of over 50% in size
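In this qHTS, NS1 from influenza A is expressed in budding yeast, where it slows growth. Cells are switched from glucose to 2% galactose medium (pH 6.0, -URA), treated with compound, and growth recovery is read at OD600.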
Pf growth 96h = Primary qHTS for delayed death inhibitors of the malarial parasite plastid, 96 hour incubation | P. falciparum luciferase reporter growth, 96 h | Potency, µM (series often up to 28.7 µM), without a hit: at the top dose activity change, negative = inhibition, usual class: inhibitors | AID 504834, 2011 | actives 6.9% (n = 320,000); active = well fitted inhibition curve with a large enough effect; inconclusive = small, poorly fitted or top-dose-only effect, or another doubt; inactive = no such curve, though single readings can be large or run the other way; also: % is scaled to controls: 0 for no effect and ±100 for the full control effect
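Compounds incubated with erythrocytes infected by luciferase-expressing P. falciparum (2% hematocrit, 0.05% parasitemia final) for 96 hours, 37 C in 5% CO2. Growth inhibition scored as decreased luciferase luminescence.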
Active calls of the source: *; ! = not confirmed by another sample. Unless noted, calls follow the shape of the full dose curve. Potency is read from the fitted curve at half-maximal effect.

Screening CC(C)(C)c1ccc(C(=O)NC(=S)Nc2ccc(N3CCOCC3)cc2)cc1 returned SARS PLP yeast inconclusive, Pf growth 48h inconclusive, NS1 inh 0.0% and Pf growth 96h 11.7µM*.
Screening Cn1nc(C(F)(F)F)c(-c2ccc(F)cc2)c1NC(=O)Nc1ccc(F)cc1 returned SARS PLP yeast -0.2%, Pf growth 48h 0.828µM*, NS1 inh 2.5% and Pf growth 96h 0.465µM*.
`CN(CC1CCCN(CCc2cccc(C(F)(F)F)c2)C1)C(=O)c1cc2ccccc2o1` (stereo not drawn) gave SARS PLP yeast 0.6%, Pf growth 48h 10.4µM*, NS1 inh -4.7% and Pf growth 96h 30.6%.
CCCOc1ccc(C(C)=O)cc1CSCCC#N was read as SARS PLP yeast -27.1%, Pf growth 48h -28.2%, NS1 inh -10.4% and Pf growth 96h inconclusive.
Cc1ccccc1C(=O)N1CCC(C(=O)OCc2nc(N)nc(Nc3ccccc3)n2)CC1 was read as SARS PLP yeast 5.5%, Pf growth 48h inconclusive and Pf growth 96h 13.1µM*.
`N[C@@H](Cc1ccc(N(CCCl)CCCl)cc1)C(=O)O` gave Pf growth 48h inconclusive and Pf growth 96h 9.53µM*!.
`CC(OC(=O)c1ccc(-c2ccc(O)cc2)cc1)C(=O)NC1CCCCC1C` (stereo not drawn) gave SARS PLP yeast 4.9%, Pf growth 48h -20.3% and Pf growth 96h inconclusive.
`CC(C(=O)c1c[nH]c2ccccc12)N1CCOCC1` (stereo not drawn) gave SARS PLP yeast -5.5%, Pf growth 48h -6.9%, NS1 inh -6.1% and Pf growth 96h 2.4%.
Screening CC(=O)c1c(C)[nH]c(C(=O)CN2CCN(S(=O)(=O)c3ccccc3[N+](=O)[O-])CC2)c1C returned SARS PLP yeast 7.6%, Pf growth 48h inconclusive and Pf growth 96h 10.4µM*.
For OC1(c2ccccc2)CCN(Cc2ccccc2)C2CCCCC21 (stereo not drawn) the results were SARS PLP yeast -14.9%, Pf growth 48h 10.4µM*, NS1 inh -7.5% and Pf growth 96h 61.7%.
`O=C(CSc1nnc(-c2cnccn2)n1Cc1ccco1)c1ccc2ccccc2c1` gave SARS PLP yeast -0.3%, Pf growth 48h 13.2%, NS1 inh -16.8% and Pf growth 96h 10.4µM*.
Screening O=S(=O)(c1ccccc1)N1N=C(c2ccc(Cl)cc2)CC1c1ccco1 (stereo not drawn) returned SARS PLP yeast -1.4%, Pf growth 48h 10.4µM* and Pf growth 96h inconclusive.
`CCc1ccc(NC(=O)CSc2nnnn2-c2cccnc2)cc1` gave Pf growth 48h 29.1%, NS1 inh 10.7% and Pf growth 96h inconclusive.
`CCN(CC)CCn1c(NS(=O)(=O)c2ccc(C)cc2)nc2ccccc21` gave SARS PLP yeast -5.1%, Pf growth 48h -17.6% and Pf growth 96h 10.4µM*.
`CC(C)c1ccc(/C=N/n2c(COc3ccccc3)n[nH]c2=S)cc1` gave SARS PLP yeast -1.2%, Pf growth 48h -16.2%, NS1 inh 2.2% and Pf growth 96h 9.2%.
`O=C(NCc1ccco1)C(c1ccccc1)N(CC1CCCO1)C(=O)Cn1nnc2ccccc21` (stereo not drawn) gave SARS PLP yeast 5.4%, Pf growth 48h inconclusive, NS1 inh inconclusive and Pf growth 96h 0.0%.
COc1c(F)c(F)c(C(=O)Nc2ccccc2N2CCN(C(=O)C(C)C)CC2)c(F)c1F was read as SARS PLP yeast -6.5%, Pf growth 48h 0.928µM*, NS1 inh -34.2% and Pf growth 96h 57.0%.
For Clc1ccccc1C1NCc2ccccc2-n2cccc21 (stereo not drawn) the results were SARS PLP yeast 4.2%, Pf growth 48h -10.1% and Pf growth 96h inconclusive.
For CC(C)CN(C(=O)COC(=O)c1nc(Cl)ccc1Cl)c1c(N)n(Cc2ccccc2)c(=O)[nH]c1=O the results were SARS PLP yeast 26.5%, Pf growth 48h 12.8%, NS1 inh 5.5% and Pf growth 96h -16.6%.
Screening CC(C(=O)N1CCCCC1)N1CCN(S(=O)(=O)c2ccc(Cl)cc2)CC1 (stereo not drawn) returned SARS PLP yeast -1.0%, Pf growth 48h inconclusive and Pf growth 96h inconclusive.
`CN1CCN(c2ccccc2NC(=O)c2ccc(-c3ccccc3)cc2)CC1` gave SARS PLP yeast 1.5%, Pf growth 48h inconclusive and NS1 inh -4.1%.
CS(=O)(=O)N1Cc2ccccc2CC1C(=O)Nc1ccccc1C(N)=O (stereo not drawn) was read as SARS PLP yeast 6.3%, Pf growth 48h 23.9%, NS1 inh -1.5% and Pf growth 96h -9.8%.
For CC(=O)c1ccc(S(=O)(=O)N2CCN(C(=O)CSC(=S)N3CCCC3)CC2)cc1 the results were SARS PLP yeast -5.0%, Pf growth 48h inconclusive and Pf growth 96h inconclusive.
Screening C=CCN(c1ccccc1OC)S(=O)(=O)c1cccc(C(=O)NC2=NCCS2)c1 returned SARS PLP yeast -91.5%.
Screening CC(C)(O)CC[C@@H](O)[C@](C)(O)C1CC[C@@]2(O)C3=CC(=O)[C@]4(O)C[C@@H](O)[C@@H](O)C[C@]4(C)C3CC[C@]12C (stereo partly drawn) returned SARS PLP yeast -0.5%, Pf growth 48h -3.3% and Pf growth 96h 11.2%.
For C/C(CC(=O)Nc1ccc(Cl)c(C(F)(F)F)c1)=N\NC(=O)c1ccccc1O the results were SARS PLP yeast -21.8%, Pf growth 48h inconclusive, NS1 inh -22.0% and Pf growth 96h inconclusive.
